A selection: hits, their analogues and other compounds. The true share with any hit is near 32%.
CYP2C19 inh – blockers of cytochrome P450 2C19 activity – biochemical, luminescence, ADME assay, primary screen; P33261; CYP2C19 Supersomes, luciferin-H EGE luminescence, 30 min; inhibition, % at 5 µM; hit rate 21% among 96,000; AID 778, 2007;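 active = CYP2C19 inhibition above a set limit at 5 µM in the primary screen, cut at about 50% in these data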;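 also: plate controls were negative control wells for no effect and 2.5 mM tranylcypromine positive control for full effect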
Target sequence (P33261 whole entry, looked up): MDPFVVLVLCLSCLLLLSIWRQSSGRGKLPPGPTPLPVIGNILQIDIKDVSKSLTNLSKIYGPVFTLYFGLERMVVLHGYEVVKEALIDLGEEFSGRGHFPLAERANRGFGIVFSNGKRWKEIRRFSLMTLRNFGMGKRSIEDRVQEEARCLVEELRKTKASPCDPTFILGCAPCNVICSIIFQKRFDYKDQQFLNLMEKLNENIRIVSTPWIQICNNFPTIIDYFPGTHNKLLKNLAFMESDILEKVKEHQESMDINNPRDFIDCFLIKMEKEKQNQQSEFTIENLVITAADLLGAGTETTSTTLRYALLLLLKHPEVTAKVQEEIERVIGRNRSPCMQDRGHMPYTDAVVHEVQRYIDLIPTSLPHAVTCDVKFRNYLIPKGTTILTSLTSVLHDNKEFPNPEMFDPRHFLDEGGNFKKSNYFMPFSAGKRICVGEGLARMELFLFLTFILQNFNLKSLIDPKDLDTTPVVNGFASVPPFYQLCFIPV
CYP2C9 activ – human CYP2C9 activators, primary screen, biochemical, luminescence; hit rate 1.4% among 96,000; AID 1024, 2008; Cytochrome P450 2C9 (Homo sapiens), P11712; recombinant CYP2C9, luciferin-H conversion; stronger effect = higher value; factor 1 = untreated enzyme, 0 = blocked; activation factor at 5 µM;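 active = activation factor of 2 or more for CYP2C9 at a 5 µM dose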;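 also: 0 = sulfaphenazole-blocked wells and 1 = vehicle-only wells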
CYP2C9 inh – blockers of cytochrome P450 2C9 activity – biochemical, luminescence, ADME assay, primary screen; P11712; CYP2C9 Supersomes, luciferin-H conversion; inhibition, % at 5 µM; hit rate 20% among 96,000;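 active = blocking of liver enzyme CYP2C9 beyond about 50% at 5 µM, limit read from the data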
CYP2C19 act – human CYP2C19 activators, primary screen, biochemical, luminescence; activation factor at 5 µM; 96,000 tested, under 10 active; recombinant CYP2C19, luciferin-H EGE luminescence; stronger effect = higher value; 0 = fully inhibited enzyme, 1 = untreated enzyme; Cytochrome P450 2C19 (Homo sapiens), P33261;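 active = activation factor of at least 2 at 5 µM in the primary screen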;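 also: 0 = wells with 2.5 mM tranylcypromine and 1 = vehicle-only wells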
PostGolgi yeast – phenotypic screen on post-Golgi transport, primary screen. inhibition, % at 10 µM. AID 739, 2007. post-Golgi transport phenotypic cell assay. hit rate 0.9% among 98,000;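 also: yeast cells grown in 1536-well plates; yeast grown about 18 h at 30C before absorbance read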
PostGolgi ctrl – growth inhibition of yeast control strain, primary screen, counter-screen for post-Golgi transport modulator project; efflux-deficient yeast background strain, growth absorbance A615, 16 h; AID 738, 2007; inhibition, % at 10 µM; hit rate 5% among 98,000
Numbers without * were called inactive. Rule as the data show it, unless noted: active = inhibition above about 30%; inactive = the rest.

For O=C(NCCCN1CCN(c2cccc(Cl)c2)CC1)C1CCC(=O)N1Cc1ccccc1Cl (stereo not given) the results were CYP2C19 inh 13, CYP2C9 activ 0.9, CYP2C9 inh 11, CYP2C19 act 0.9, PostGolgi yeast -5 and PostGolgi ctrl -2.
For Cc1ccc(-c2noc(CN(C(=O)CCN3C(=O)c4ccccc4C3=O)C(C)C)n2)cc1 the results were CYP2C19 inh 24, CYP2C9 activ 0.7, CYP2C9 inh 31, CYP2C19 act 0.8, PostGolgi yeast -2 and PostGolgi ctrl 11.
COC(=O)c1nn(-c2ccccc2)nc1-c1nn(-c2ccccc2)nc1C(=O)OC was read as CYP2C19 inh 61*, CYP2C9 activ 0.1, CYP2C9 inh 86*, CYP2C19 act 0.4, PostGolgi yeast 36* and PostGolgi ctrl 77*.
For CC(C)Cc1nnc(NC(=O)CSc2ccccn2)s1 the results were CYP2C19 inh 56*, CYP2C9 activ 0.7, CYP2C9 inh 31, CYP2C19 act 0.4, PostGolgi yeast 6 and PostGolgi ctrl 20.
For CC(=O)c1c(C(C)=O)c(C)n(NC(=O)c2ccccc2Cl)c1C the results were CYP2C19 inh 14, CYP2C9 activ 1, CYP2C9 inh -1, CYP2C19 act 0.9, PostGolgi yeast -3 and PostGolgi ctrl 7.
Screening O=C(CSc1nc2ccccc2n1CCc1ccccc1)NC1CCS(=O)(=O)C1 (stereo not given) returned CYP2C19 inh 96*, CYP2C9 activ 0, CYP2C9 inh 99*, CYP2C19 act 0, PostGolgi yeast 7 and PostGolgi ctrl -11.
Screening O=C(COc1ccc(Cl)cc1)Nc1ccc(Cl)cn1 returned CYP2C19 inh 68*, CYP2C9 activ 0.8, CYP2C9 inh 20, CYP2C19 act 0.3, PostGolgi yeast -5 and PostGolgi ctrl -1.
Cc1cccc(NC(=O)c2cc3n(n2)C(C(F)(F)F)CC(c2ccc4c(c2)OCO4)N3)c1 (stereo not given) was read as CYP2C19 inh 39, CYP2C9 activ 0.1, CYP2C9 inh 87*, CYP2C19 act 0.6, PostGolgi yeast 9 and PostGolgi ctrl 58*.
For Nc1nncn1C(=O)CCCOc1ccc(Cl)cc1Cl the results were CYP2C19 inh 65*, CYP2C9 activ 0.9, CYP2C9 inh 6, CYP2C19 act 0.4, PostGolgi yeast 24 and PostGolgi ctrl 3.
Cc1csc(NC(=O)c2nc(-c3ccccc3)n(-c3ccccc3)n2)n1 was read as CYP2C19 inh 43, CYP2C9 activ 0.2, CYP2C9 inh 75*, CYP2C19 act 0.6, PostGolgi yeast 38* and PostGolgi ctrl 8.
Screening Cc1c(Br)cc(C(=O)NCc2ccco2)c(C)c1C returned CYP2C19 inh 77*, CYP2C9 activ 2.7*, CYP2C9 inh -168, CYP2C19 act 0.2, PostGolgi yeast -8 and PostGolgi ctrl 4.
`CC(=O)Nc1ccc(OC(=O)c2cccnc2)cc1` gave CYP2C19 inh -11, CYP2C9 activ 1.1, CYP2C9 inh -14, CYP2C19 act 1.1, PostGolgi yeast -1 and PostGolgi ctrl -9.
For CCCCN(Cc1ccccc1)C(=O)c1cnc2n(c1=O)CCS2 the results were CYP2C19 inh -10, CYP2C9 activ 1, CYP2C9 inh 2, CYP2C19 act 1.1, PostGolgi yeast 3 and PostGolgi ctrl -7.
`Cc1cc2cc(CN(C(=O)C3CC3)C3CCCC3)c3nnnn3c2cc1C` gave CYP2C19 inh 96*, CYP2C9 activ 0.3, CYP2C9 inh 72*, CYP2C19 act 0, PostGolgi yeast -7 and PostGolgi ctrl 14.
COc1ccc(CCNC(=O)C23CN(Cc4ccccc4)CC2C(c2cccc([N+](=O)[O-])c2)=NO3)cc1 (stereo not given) was read as CYP2C19 inh 31, CYP2C9 activ 0.7, CYP2C9 inh 26, CYP2C19 act 0.7, PostGolgi yeast -12 and PostGolgi ctrl 2.
O=C(Nc1nnc(C2CC2)s1)c1cc(S(=O)(=O)N2CCN(c3ccccc3)CC2)ccc1Cl was read as CYP2C19 inh 2, CYP2C9 activ 1, CYP2C9 inh 4, CYP2C19 act 1, PostGolgi yeast 12 and PostGolgi ctrl 33*.
For COc1ccc(S(C)(=O)=O)cc1S(C)(=O)=O the results were CYP2C19 inh -9, CYP2C9 activ 1.2, CYP2C9 inh -16, CYP2C19 act 1.1, PostGolgi yeast 3 and PostGolgi ctrl 3.
`Cc1ccc2nsnc2c1S(=O)(=O)N1CCCC1` gave CYP2C19 inh 37, CYP2C9 activ 1.3, CYP2C9 inh -33, CYP2C19 act 0.6, PostGolgi yeast 1 and PostGolgi ctrl 6.
Screening CS(=O)(=O)N(CC(N)=O)c1ccc(F)c(Cl)c1 returned CYP2C19 inh 16, CYP2C9 activ 0.9, CYP2C9 inh 6, CYP2C19 act 0.8, PostGolgi yeast -3 and PostGolgi ctrl -5.
For O=C(CCCC(=O)OCC(Cl)=C(Cl)Cl)Nc1cccc(F)c1 the results were CYP2C19 inh 27, CYP2C9 activ 1, CYP2C9 inh -2, CYP2C19 act 0.7, PostGolgi yeast -1 and PostGolgi ctrl 0.
For CCn1ccnc1C(O)c1cccc(OC)c1 (stereo not given) the results were CYP2C19 inh 52*, CYP2C9 activ 1.1, CYP2C9 inh -10, CYP2C19 act 0.5, PostGolgi yeast -3 and PostGolgi ctrl 2.
Screening O=C(c1cn(-c2ccccc2)nc1-c1cccs1)N1CCN(c2ccccn2)CC1 returned CYP2C19 inh 96*, CYP2C9 activ 0, CYP2C9 inh 100*, CYP2C19 act 0, PostGolgi yeast -3 and PostGolgi ctrl 54*.
For COc1cccc(C2=NN(C(=O)c3ccccc3)C(O)(C(F)(F)F)C2)c1 (stereo not given) the results were CYP2C19 inh 89*, CYP2C9 activ 0.1, CYP2C9 inh 92*, CYP2C19 act 0.1, PostGolgi yeast 6 and PostGolgi ctrl 26.
`O=C(CCc1ccccc1)Nc1ccc(F)cc1F` gave CYP2C19 inh 60*, CYP2C9 activ 1, CYP2C9 inh 5, CYP2C19 act 0.4, PostGolgi yeast 4 and PostGolgi ctrl 7.
For CC(C)(NO)/C(=N\O)c1ccccc1 the results were CYP2C19 inh -13, CYP2C9 activ 1.2, CYP2C9 inh -15, CYP2C19 act 1.1, PostGolgi yeast -14 and PostGolgi ctrl 3.
Clc1ccccc1OCc1nn2c(-c3ccncc3)nnc2s1 was read as CYP2C19 inh 100*, CYP2C9 activ 0.2, CYP2C9 inh 80*, CYP2C19 act 0, PostGolgi yeast 7 and PostGolgi ctrl 9.

Screening data deposited in PubChem BioAssay by several laboratories.
